Compound activity (PubChem BioAssay)
Pf Dd2 growth: blocks in vitro growth of P. falciparum Dd2. P. falciparum Dd2 growth, SYBR Green, 72 h. hit rate 4.3% among 120,000. AID 1347417. Potency, µM (titrated, usually from 28.9 µM), inactives show at the highest dose activity, negative = inhibition, actives largely listed as inhibitors; active = well fitted inhibition curve with a large enough effect;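 also: plate controls were DMSO vehicle for no effect and reference drug for full effect; nearly all actives have a fitted effect of over 65% in size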
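Readout: SYBR Green fluorescence, 485 nm excitation, 535 nm emission, after ~16 h lysis at 37C. Before that, Dd2-infected red cells (2.5% hematocrit) grew 72 h with compound, 29 uM top final concentration.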
Starred values were filed as active, the others as inactive; i = inactive; [ ] = another dose, or the depositor's remark. Shown is part of a subset that was picked to be rich in hits. Potency is read from the fitted curve at half-maximal effect.

SMILES	Pf Dd2 growth
O=C1NC2(CN(Cc3ccc(OC(F)(F)F)cc3)C2)Oc2ccccc21	-11.2%
CCc1ccc(OCCSc2nc(-c3cccc(C)c3)nc3cc(=O)[nH]n23)cc1	i
CCOc1ccccc1NC(=O)N1CCC(N2CCN(Cc3ccccc3)C(=O)C2=O)CC1	9.5%[5.79 µM]
O=C(NCC1CCN(Cc2cccc(Cl)c2)CC1)c1cc2ccc3cccnc3c2[nH]1	7.94µM*
CNC(=O)[C@@H]1CN(C(=O)c2cncc(Br)c2)C[C@H]1CO	7.8%
CNC(=O)c1cc(-c2ccc(O)c(F)c2)cc2c1OCCN2Cc1cccnc1	i
COc1ccc(-c2noc(N3CCC(C(=O)Nc4ccc(OC)c(OC)c4)CC3)n2)cc1	20.8%
Cc1ccccc1NC(=O)N1CCc2c(c3cc(F)ccc3n2C)C1	i
COc1ccc(NC(=O)c2ccc3c(SCC(=O)O)c4c(nc3c2)CCC4)c(OC)c1	-13.1%
O=C(Nc1cc(F)c(F)c(F)c1)N1CCC(OC2CCN(Cc3ccccc3)CC2)CC1	i
Cc1cccn2c(=O)c3cc(C#N)c(=O)n(-c4nnc(SCc5ccc(Cl)cc5)s4)c3nc12	8.91µM*
CN(C)C(=O)N1CCCC(CCc2ccccc2C(F)(F)F)C1 (stereo not drawn)	-23.9%
c1ccc(-c2nc(NCc3cc4n(n3)CCCNC4)c3ccccc3n2)cc1	7.94µM*
O=C(O)[C@]12CN(Cc3ccncc3)C[C@H]1CN(C1CCOCC1)C2	-12.3%
Cc1ccccc1NC(=O)Cn1c(=O)n(CCCC(=O)NCc2ccc3c(c2)OCO3)c(=O)c2ccccc21	22.2%
O=C1[C@@H]2C[C@@H](CN2C(=O)C2CC2)Oc2ccccc2N1Cc1ccc(OC(F)(F)F)cc1	i
CC1CCN(C(=O)Cn2cc(SCC(=O)Nc3ccccc3)c3ccccc32)CC1	-21.1%
CN1[C@@H](CCC(=O)Nc2ccccc2)CNC(=O)[C@@H]2[C@H]1CCN2Cc1ccc(C(F)(F)F)cc1	i
COc1cccc(NS(=O)(=O)c2ccc3[nH]c4c(c3c2)CCCCCC4)c1	-27.3%
CN1CCC(N[C@H]2C[C@@H](Cc3cc(C(C)(C)C)on3)C2(C)C)CC1	5.01µM*
COCC1CN(C(C)=O)CC12CCN(C(=O)c1ccc(C)cc1C)CC2 (stereo not drawn)	15.7%
Cc1ccc(OC2(C(=O)N3CCCC3c3nccs3)CCNCC2)cc1 (stereo not drawn)	i
CC(C)c1nnc(C2CN(C(=O)c3ccc(F)c(F)c3)CC23CCOCC3)o1 (stereo not drawn)	-5.7%
CCN(C(=O)c1cc2c(Cl)nc3ccc(C)cc3c2s1)c1cc(OC)ccc1OC	8.91µM*
O=C(c1nc2sccn2c1Br)N1CCC(n2cc[nH]c2=O)CC1	-17.7%
SMILES	Pf Dd2 growth
CCCN(C)c1nccnc1OC1CCN(C(=O)c2ccc(F)cc2)C1 (stereo not drawn)	10µM*
COC(=O)C1=CN(CC(=O)Nc2ccc(C)cc2Cl)S(=O)(=O)N=C1C	79.2%
Cc1cnc(-c2cccnc2)n1CC1CCN(C(=O)c2ccco2)CC1	0.8%
Cc1ccc(NC(=O)CN2C(=O)COc3ccc(S(=O)(=O)N4CCCCC4)cc32)cc1Cl	5.7%
COc1cccc(CN2CCCOCCNC(=O)CC2)c1OC	-28.7%
O=C(Cn1ccn2nc(-c3ccc(F)cc3)c(CO)c2c1=O)N1CCc2ccccc21	-14.4%
CC(=O)N1CCN(C(=O)C[C@@H]2C[C@@H](C(C)C)[C@H](CC#N)C=C2C)CC1	-9.7%[44.1 µM]
CCOC(=O)c1cc(-c2ccc(C)cc2)n(CCC(=O)NCCc2ccc(C)cc2)c1C	i
COc1ccc2c(c1)nc1n2[C@@H](CN(Cc2nccs2)Cc2nccs2)COC1	-25.4%[44.1 µM]
COCC(=O)NC[C@@H]1C=C(C)[C@H](Cc2nc3ccccc3n2C)C[C@H]1C(C)C	10µM*
CN1C(=O)C(CC(=O)NC2CCCCC2)Sc2ncccc21 (stereo not drawn)	-0.9%
O=C(NCC1CC1)c1ccc(N2CC3CC(C2)[C@H]2CCCC(=O)N2C3)nc1 (stereo partly drawn)	i
O=S(=O)(c1ccc(Cl)cc1)c1nc(-c2ccccc2Br)oc1NCc1ccccc1	10µM*
COCc1cc(C[C@@H]2C[C@H](NCC3CC3)C2(C)C)no1	i
CC(C)NC(=O)C[C@@H]1C[C@H]2O[C@H](CN(C)C)[C@@H](O)[C@H]2O1	37.3%[44.1 µM]
O=C(CC1CCCCC1)N1CCC2(CC1)NC(=O)N(c1ccccc1)N2	i
Cc1cc(CN2CCc3nc(C(C)C)nc(-c4ccc(Cl)cc4)c3CC2)no1	8.91µM*
CCn1cc(C(=O)NCc2ccc(C)cc2)c(=O)c2cc(S(=O)(=O)N3CCC(C)CC3)ccc21	1.8%
COc1ccc(N2CC(NC(=O)c3cc(C(C)C)n4ncnc4n3)CC2=O)cc1 (stereo not drawn)	-4.1%
O=C(Nc1ccccc1Cl)N1CCC2(CC1)Oc1ccccc1C(=O)N2Cc1ccc(F)cc1	14.1µM*
CCN1CCN(c2cc(C)c3cc(NC(=O)/C=C/c4cccc(OC)c4OC)ccc3n2)CC1	1.12µM*
COc1ccc(NC(=O)c2ccc(-c3cccc(Cl)c3C)o2)cc1	9.6%
O=c1n(-c2ccc([N+](=O)[O-])cc2)nc2n1CCN([S+](=O)([O-])c1cccc(C(F)(F)F)c1)C2	-1.1%
COc1ccc(-c2noc(-c3cccn3CC(=O)N3CCN(c4ccccc4OC)CC3)n2)cc1F	-23.5%
CN(C(=O)c1ccccc1Cl)C1CCc2ccccc21 (stereo not drawn)	-13.3%[44.1 µM]
SMILES	Pf Dd2 growth
COc1ccccc1CN1CCC2(CC1)OC(=O)N(Cc1csc(C)n1)C2(C)c1ccccc1 (stereo not drawn)	i
CCOc1ccc2c(n1)CCN(C(=O)c1ccn(CC)n1)C2	-22.1%
CC1CCN(S(=O)(=O)C2CCS(=O)(=O)C2)CC1 (stereo not drawn)	-6.6%
O=C(C1CC1)N1CCN(Cc2ccccc2)CC(O)C1 (stereo not drawn)	11.3%
Cc1nc2c(c(-c3ccc(O)cc3)n1)CN(Cc1cccc3ccccc13)CC2	-1.0%
Cc1ccc2nc(N(Cc3cccnc3)C(=O)CCS(=O)(=O)c3ccccc3)sc2c1	i
CCCCS(=O)(=O)c1nc(-c2ccc(Br)cc2)cc(-c2ccccc2)c1C#N	5.01µM*
CC1=C(C(=O)Nc2ccc(C)cc2C)C(c2ccc(Cl)cc2)n2nc(C(=O)OC(C)C)nc2N1 (stereo not drawn)	-5.5%
CCc1ccc(C(=O)c2cn(CC(=O)Nc3ccc(F)c(F)c3)c3cc(OC)c(OC)cc3c2=O)cc1	i
O=C(CN1C(=O)COc2ccc(C(=O)COc3cccc(F)c3)cc21)NCc1ccc2c(c1)OCO2	i
O=c1cc(-c2ccccc2)c2ccc3c(c2o1)CN(Cc1cccc(Cl)c1)CO3	0.631µM*
CC(C)Cn1nc(C(=O)O)c2c1CCN(C(=O)CC(C)c1ccccc1)C2 (stereo not drawn)	-5.4%
N#Cc1ccc(C(=O)NCc2nnc3ccc(-c4ccc(F)cc4)nn23)cc1	-10.4%
Cn1c(SCC(=O)Nc2nc3ccccc3s2)ncc(C(=O)Nc2ccc(F)cc2)c1=O	23.8%
COCCN(CCOC)CC[C@@H]1CC[C@H](O)[C@@H](C(=O)N2CCOCC2)O1	3.6%[44.1 µM]
Cc1cc(F)ccc1Nc1ncncc1-c1nc(-c2ccccc2)no1	i
CC(=O)Nc1ccc(S(=O)(=O)N[C@@H]2C=C[C@@H](c3c(C)nn(-c4ccc(C(C)(C)C)cc4)c3C)C2)cc1	i
COc1cccc(C(=O)Nc2nc3ccc(S(=O)(=O)N4CCCC4)cc3s2)c1	-15.3%
Cc1ccc(C(=O)N2CCCCCNC(=O)[C@@H]3CCCC[C@@H]32)cn1	-5.6%
